Laboratory results as given in PubChem BioAssay AID1856 (The Scripps Research Institute Molecular Screening Center, 2009).
Screen size: about 1,300 compounds; fewer than 10 were called active. How the calls were made is not given here. The list is a sample of the results.

Tested on: metallo-beta-lactamase IMP-1 (Pseudomonas aeruginosa)
Test: IMP-1 metallo-beta-lactamase inhibitors, confirmation, selectivity assay for selective VIM-2 inhibitor project, biochemical, epi-absorbance readout, triplicate (AID 1856);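 further: 0% = enzyme with vehicle and 100% = vehicle without enzyme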
Details: purified IMP-1, nitrocefin hydrolysis, epi-absorbance fluorescence; at 5.6 µM; active compounds read high

inhibition, inactive:
C=CCn1c(-c2ccccc2OCC)n[nH]c1=S -2.2%
Cc1cc(NCc2ccco2)n2c(nc3ccccc32)c1C#N -3.37%
O=C(COc1cc2oc(=O)c3c(c2cc1Cl)CCC3)NCCCN1CCOCC1 -1.87%
CCN(CC)c1ccc2cc(C(N)=O)/c(=N\NC(=O)c3ccncc3)oc2c1 -2.41%
Cc1cccn2c(=O)c(C=O)c(Nc3ccc(S(N)(=O)=O)cc3)nc12 -3.66%
COc1nc(N=C(N)N)nc2c(C)cccc12 -3.85%
COc1cc(NC(=O)C2=C(C)OCCS2)c(Cl)cc1C(=O)NCCN1CCN(C)CC1 -2.62%
CCN1CCN(CCNC(=O)c2ccc3c(c2)NC(=O)/C(=C\c2ccc(OC)c(OC)c2)S3)CC1 -3.87%
Cn1c(-c2sccc2OCc2cccc(C(F)(F)F)c2)n[nH]c1=S -2.3%
CCOC(=O)N1CCN(C(=O)C2CCN(c3ncnc4c3sc3cccc(F)c34)CC2)CC1 -2.28%
Cc1cc(-c2ccc(/C=N/n3cnnc3)o2)c([N+](=O)[O-])cc1C -2.82%
CNC(=O)c1ccsc1NC(=O)c1ccc(S(=O)(=O)N2CCOCC2)cc1 -2.75%
Cc1cc(C)c2nc3nc(C)cc(C)c3c(N)c2c1 -3.37%
COc1ccc(-c2nn3c(-c4ccccc4)nnc3s2)cc1OC -2.66%
CCc1cc(=O)oc2cc(C)cc(OCC(=O)N3CCC[C@@H]3C(=O)O)c12 -3.22%
NC(=O)C1CCN(C(=O)COc2ccc3c4c(c(=O)oc3c2)CCC4)CC1 -2.5%
COc1cc(/C=N/Nc2nn3cnnc3c3ccccc23)cc(OC)c1OC -2.07%
Cc1cc([N+](=O)[O-])c(-c2ccc(/C=N/n3cnnc3)o2)cc1Cl -2.7%
COc1ccc(Nc2cc(C)nc(-n3nc(C)cc3C)n2)cc1 -4.36%
COc1cc(-c2nn3c(-c4cccc(C)c4)nnc3s2)cc(OC)c1OC -3.37%
CCN1CCCC1CNC(=O)c1cc2c(=O)n(C)c3ccccc3c2n1C (configuration not stated) -1.43%
COC(=O)c1c(NC(=O)c2ccc(S(=O)(=O)N3CCOCC3)cc2)sc2c1CCN(C(C)C)C2 -3.07%
Cc1nc2ccccc2c2oc(C(=O)NCCCN3CCC(C)CC3)cc12 -2.57%
O=C(NCCCN1CCOCC1)c1cnn2c(-c3ccccc3)cc(-c3ccccc3)nc12 -1.31%
CCOc1cc(/C=C2\SC(N3CCCC(C)C3)=NC2=O)ccc1O (configuration not stated) -1.58%
CN1CCN(c2ccc(NC(=O)c3ccc4c(c3)[nH]c(=O)n4Cc3ccc(F)cc3)cc2)CC1 -2.45%
Nc1cccc2c1C(=O)N(Cc1nnc(-c3ccccc3Br)o1)C2=O -1.84%
O=C(NC(=S)Nc1ccccc1C(=O)O)c1ccc(-c2ccc(Br)cc2)o1 -2.92%
Cn1c2ccccc2c(=O)c2c(O)cccc21 1.94%
O=c1[nH]c(-c2ccccc2)c(-c2ccccc2)[nH]1 -1.69%
COc1ccc(/C=N/N(C)C2=NS(=O)(=O)c3ccccc32)cc1OC -2.33%
CCOc1cc(/C=C2\SC(N3CCCCC3)=NC2=O)ccc1O -4.28%
CCN1CCN(C(=O)Cn2nc(C)n3c(cc4c(OC)cccc43)c2=O)CC1 -3.39%
Clc1cc(-c2ccc(/C=N/n3cnnc3)o2)ccc1Br -2.66%
Nc1nnc2c(C(F)(F)F)nc3ccccc3n12 -2.31%
Cc1ccc(Cl)cc1-c1ccc(/C=N/n2cnnc2)o1 -3.92%
COc1ccc(CCn2c(=N)c(C(=O)NCC3CCCO3)cc3c(=O)n4cccc(C)c4nc32)cc1OC (configuration not stated) -3.13%
COC(=O)c1ccc(-c2noc(CN(Cc3ccccn3)CC3CCCO3)n2)cc1 (configuration not stated) -4.37%
CCOCCCNc1c(CC)c(C)c(C#N)c2nc3ccccc3n12 -2.98%
O=C1Nc2cc(C(=O)N3CCC(N4CCCCC4)CC3)ccc2S/C1=C\c1ccccc1 -4.01%
CCC1CCCCN1CCCNC(=O)c1cc2c(Cl)nc3ccccc3c2s1 (configuration not stated) -2%
Cc1ccc2nc(C)c3c(c2c1)N(c1ccccc1)CC3 -3.39%
Fc1ccc(-c2ccc(CNCc3ccccn3)o2)cc1Cl -3.51%
CC(NS(=O)(=O)c1ccccc1)c1n[nH]c(=S)n1-c1ccccc1 (configuration not stated) -3.01%
Cn1c(=O)c2c(nc(N3CCOCC3)n2CCNC2=NCCC2)n(C)c1=O -2.77%
CCN(CC)CCOc1ccc2c(c1)C(=NNC(=O)c1ccccn1)c1cc(OCCN(CC)CC)ccc1-2 -6.88%
CC(=O)c1ccc(-c2ccc(Cn3c(C)nc4cc(N)c(C)nc43)cc2)cc1 -2.57%
CCCc1ccc(OCCNC(=O)c2ccco2)cc1 -3.83%
CN(C)CCNc1ccc(-c2n[nH]c(=O)c3ccccc23)cc1[N+](=O)[O-] -3.19%
COc1ccc(Cc2nnc(NS(=O)(=O)Cc3ccccc3)s2)cc1 -2.35%
CC(C)(C)CC(=O)Nc1nnc(SCC(=O)NCc2cccs2)s1 -4.47%
CC1CCCC(C)N1CCCNC(=O)c1cc2c(=O)n(C)c3ccccc3c2n1C (configuration not stated) -3.58%
